Measured values reported in PubChem BioAssay.
The source made the active and inactive calls.

Tests used:
[1] = test system: Plasmodium falciparum Sir2 (PF13_0152, Sir2A); test: Plasmodium falciparum Sir2A binding compounds – biochemical, small-molecule microarray, 635 nm fluorescence, primary screen (AID 1098); settings: fluorescence 635 nm, higher = more signal;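 further: score merges spot fluorescence intensity with its signal-to-noise ratio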
[2] = probe aDKK1 binding to arrayed compounds – biochemical, biotinylated probe, 635/667 nm fluorescence, primary screen (AID 1099); settings: small-molecule microarray, higher = more signal;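 further: score merges 667nm spot fluorescence with signal to noise across triplicate slides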
[3] = probe aCHRDL2 binding to arrayed compounds – biochemical, biotinylated probe, 635/667 nm fluorescence, primary screen (AID 1100); settings: small-molecule microarray, higher = more signal
[4] = change in splice reporter luminescence, either direction, cell-based, HEK293, spliceosome inhibition project, primary screen (AID 1101); settings: HEK293 splicing luciferase reporter, 24 h, higher = more signal, called active from +8 up or from −8 down;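 further: HEK293 cells carrying a splicing-competent luciferase reporter gene; test concentration not given here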
[5] = target: Fibroblast growth factor 10 (Homo sapiens) (UniProt O15520); test: compounds binding fibroblast growth factor 10 – biochemical, small-molecule microarray, 635 nm fluorescence, primary screen (AID 1102); settings: FGF10 binding, fluorescence 635 nm, higher = more signal
[6] = test system: glycogen synthase kinase-3 (GSK3A per assay name; protocol says GSK3B); test: compounds binding glycogen synthase kinase-3 – biochemical, small-molecule microarray, 635 nm fluorescence, GSK3A, primary screen (AID 1103); settings: fluorescence 635 nm, higher = more signal; further: the record names both GSK3A and GSK3B
[7] = target: Epidermal growth factor receptor (Homo sapiens) (UniProt P00533); test: compounds binding epidermal growth factor receptor – biochemical, small-molecule microarray, 635 nm fluorescence, primary screen (AID 1104); settings: EGFR binding, higher = more signal;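 further: score merges 667 nm emission intensity with spot signal to noise over triplicate slides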
[8] = target: Follistatin-related protein 3 (Homo sapiens) (UniProt O95633); test: compounds binding follistatin-related protein 3 – biochemical, small-molecule microarray, 635 nm fluorescence, primary screen (AID 1105); settings: FSTL3 binding, higher = more signal;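 further: score merges emission near 667 nm and signal to noise per printed spot across three slides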
[9] = target: Dickkopf-related protein 1 (Homo sapiens) (UniProt O94907); test: small molecules binding DKK1 protein – biochemical, small-molecule microarray, 635 nm fluorescence scan, primary screen (AID 1106); settings: higher = more signal;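 further: score merges emission near 667 nm with signal to noise over three replicate slides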
[10] = test system: Inhibin beta A chain (activin A); test: small molecules binding activin A – biochemical, small-molecule microarray, 635 nm fluorescence scan, primary screen (AID 1107); settings: INHBA, higher = more signal;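 further: mouse activin A protein probed at 4.33 µg/mL on printed slides; score merges bound-protein fluorescence near 667 nm with spot signal-to-noise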
[11] = test system: Human papillomavirus type 1a protein E7 (residues 44-93); test: small molecules binding HPV E7 44-93 – biochemical, small-molecule microarray, residues 44-93, 635 nm fluorescence, primary screen (AID 1108); settings: fluorescence 635 nm, higher = more signal;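 further: E7 fragment applied at 1 µg/mL in TBST for 1 h at 4 C; score combines spot fluorescence with its signal to noise ratio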
[12] = hepatitis C replication reporter changes, two-sided – Huh7 cells, luciferase reporter, HCV replication inhibitor project, primary screen (AID 1109); settings: Huh7 HCV replicon luciferase reporter, 48 h; higher = more signal;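 further: huh7 hepatoma cells harbouring a luciferase neomycin HCV replicon reporter; luciferase luminescence as measure of HCV replicon replication; test concentration not given here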
[13] = target: Left-right determination factor 2 (Homo sapiens) (UniProt O00292); test: small molecules binding LEFTY2 protein – biochemical, small-molecule microarray, 635 nm fluorescence scan, primary screen (AID 1110); settings: higher = more signal
[14] = target: Calmodulin-1 (Homo sapiens) (UniProt P0DP23); test: small molecules binding calmodulin-1 with EGTA – biochemical, small-molecule microarray, Cy5-labelled CALM1, profiling panel (AID 1111); settings: Cy5-CALM1 binding fluorescence, higher = more signal;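 further: labelled calmodulin applied in Tris saline Tween buffer holding calcium plus EGTA and DTT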
[15] = target: Calmodulin-1 (Homo sapiens) (UniProt P0DP23); test: small molecules binding Ca-loaded calmodulin-1 – biochemical, small-molecule microarray, Cy5-labelled CALM1, plus calcium, artefact control for SMM control-protein annotation, profiling panel (AID 1112); settings: Cy5-CALM1 binding fluorescence, higher = more signal;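 further: score merges spot fluorescence with signal to noise from triplicate slides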
[16] = probe aWnt5a binding to arrayed compounds – biochemical, biotinylated probe, 635/667 nm fluorescence, primary screen (AID 1113); settings: small-molecule microarray, higher = more signal;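 further: score merges 667 nm fluorescence intensity with signal-to-noise per printed feature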
[17] = probe aShh binding to arrayed compounds – biochemical, biotinylated probe, 635/667 nm fluorescence, primary screen (AID 1114); settings: small-molecule microarray, higher = more signal;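 further: probe is biotin-labelled aShh protein from a stem cell growth factor screen; measures binding of labelled protein to compounds printed on the slide; score merges feature fluorescence at 667 nm with signal-to-noise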
[18] = probe aNog binding to arrayed compounds – biochemical, biotinylated probe, 635/667 nm fluorescence, primary screen (AID 1115); settings: small-molecule microarray, higher = more signal;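 further: probe is biotinylated aNog protein used at 0.15 µg/mL for 1 h at 4 C; z-score combines 667 nm fluorescence of each spot with its signal to noise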
[19] = target: Torsin-1A-interacting protein 1 (Homo sapiens) (UniProt Q5JTV8); test: compound microarray binding of lysate hLAP1 – cell lysate, small-molecule microarray, COS7 lysate, 635/667 nm fluorescence, primary screen (AID 1116); settings: 635 nm fluorescence, higher = more signal
[20] = target: Alpha-bungarotoxin (Bungarus multicinctus) (UniProt P60615); test: compounds binding labelled alpha-BTX control protein – biochemical, small-molecule microarray, Alexa647 label, 635/667 nm fluorescence, artefact control for SMM control protein annotation, profiling panel (AID 1117); settings: alpha-BTX-A647 binding fluorescence, higher = more signal
Alpha-bungarotoxin (Bungarus multicinctus), sequence (P60615 whole entry, looked up): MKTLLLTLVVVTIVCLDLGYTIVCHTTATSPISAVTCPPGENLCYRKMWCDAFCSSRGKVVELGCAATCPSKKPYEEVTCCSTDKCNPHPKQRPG

Fibroblast growth factor 10 (Homo sapiens), sequence (O15520 whole entry, looked up): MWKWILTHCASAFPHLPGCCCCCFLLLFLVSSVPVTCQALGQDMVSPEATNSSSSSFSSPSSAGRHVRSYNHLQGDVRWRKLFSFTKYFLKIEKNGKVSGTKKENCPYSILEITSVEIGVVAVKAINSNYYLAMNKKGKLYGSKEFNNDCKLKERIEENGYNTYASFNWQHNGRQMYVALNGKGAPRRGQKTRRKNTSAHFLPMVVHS
Dickkopf-related protein 1 (Homo sapiens), sequence (O94907 whole entry, looked up): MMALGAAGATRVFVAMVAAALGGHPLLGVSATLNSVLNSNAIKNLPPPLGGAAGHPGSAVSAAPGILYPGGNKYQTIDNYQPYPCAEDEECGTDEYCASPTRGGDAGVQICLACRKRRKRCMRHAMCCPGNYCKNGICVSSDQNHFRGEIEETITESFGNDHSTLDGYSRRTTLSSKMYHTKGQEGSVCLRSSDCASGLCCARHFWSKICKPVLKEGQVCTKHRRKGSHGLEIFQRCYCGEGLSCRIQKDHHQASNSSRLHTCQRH
Follistatin-related protein 3 (Homo sapiens), sequence (O95633 whole entry, looked up): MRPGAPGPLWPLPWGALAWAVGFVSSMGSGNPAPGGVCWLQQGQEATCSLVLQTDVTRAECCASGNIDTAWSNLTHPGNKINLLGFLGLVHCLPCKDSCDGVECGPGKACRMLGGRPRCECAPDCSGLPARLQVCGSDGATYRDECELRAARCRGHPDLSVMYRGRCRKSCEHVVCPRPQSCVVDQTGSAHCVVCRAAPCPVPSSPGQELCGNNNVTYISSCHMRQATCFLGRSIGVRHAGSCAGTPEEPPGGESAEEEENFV
Torsin-1A-interacting protein 1 (Homo sapiens), sequence (Q5JTV8 whole entry, looked up): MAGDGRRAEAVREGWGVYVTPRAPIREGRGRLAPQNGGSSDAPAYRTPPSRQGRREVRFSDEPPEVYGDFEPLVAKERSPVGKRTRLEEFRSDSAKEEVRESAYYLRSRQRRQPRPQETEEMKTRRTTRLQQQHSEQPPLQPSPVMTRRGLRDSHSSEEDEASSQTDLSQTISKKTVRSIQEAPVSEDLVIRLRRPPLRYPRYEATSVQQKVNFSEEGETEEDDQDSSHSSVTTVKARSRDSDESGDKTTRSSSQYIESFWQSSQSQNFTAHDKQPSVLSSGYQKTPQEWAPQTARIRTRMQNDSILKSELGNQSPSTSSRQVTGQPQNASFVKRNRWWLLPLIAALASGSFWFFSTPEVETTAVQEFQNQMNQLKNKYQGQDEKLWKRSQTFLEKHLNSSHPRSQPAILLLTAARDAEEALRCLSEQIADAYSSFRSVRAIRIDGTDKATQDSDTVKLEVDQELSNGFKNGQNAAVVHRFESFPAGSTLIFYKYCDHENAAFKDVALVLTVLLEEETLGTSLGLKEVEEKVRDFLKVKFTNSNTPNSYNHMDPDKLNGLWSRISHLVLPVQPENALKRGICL
Left-right determination factor 2 (Homo sapiens), sequence (O00292 whole entry, looked up): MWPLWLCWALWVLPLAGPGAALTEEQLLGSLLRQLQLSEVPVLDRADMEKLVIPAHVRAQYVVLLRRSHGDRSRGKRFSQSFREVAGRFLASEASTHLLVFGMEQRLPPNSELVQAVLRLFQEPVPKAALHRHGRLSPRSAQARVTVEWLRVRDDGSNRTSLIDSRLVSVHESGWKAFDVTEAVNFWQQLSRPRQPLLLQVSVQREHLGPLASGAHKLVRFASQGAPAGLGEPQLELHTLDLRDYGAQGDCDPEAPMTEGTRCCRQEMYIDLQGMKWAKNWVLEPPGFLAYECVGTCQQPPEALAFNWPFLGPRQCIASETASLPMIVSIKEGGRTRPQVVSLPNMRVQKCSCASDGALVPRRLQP
Epidermal growth factor receptor (Homo sapiens), sequence (P00533 whole entry, looked up): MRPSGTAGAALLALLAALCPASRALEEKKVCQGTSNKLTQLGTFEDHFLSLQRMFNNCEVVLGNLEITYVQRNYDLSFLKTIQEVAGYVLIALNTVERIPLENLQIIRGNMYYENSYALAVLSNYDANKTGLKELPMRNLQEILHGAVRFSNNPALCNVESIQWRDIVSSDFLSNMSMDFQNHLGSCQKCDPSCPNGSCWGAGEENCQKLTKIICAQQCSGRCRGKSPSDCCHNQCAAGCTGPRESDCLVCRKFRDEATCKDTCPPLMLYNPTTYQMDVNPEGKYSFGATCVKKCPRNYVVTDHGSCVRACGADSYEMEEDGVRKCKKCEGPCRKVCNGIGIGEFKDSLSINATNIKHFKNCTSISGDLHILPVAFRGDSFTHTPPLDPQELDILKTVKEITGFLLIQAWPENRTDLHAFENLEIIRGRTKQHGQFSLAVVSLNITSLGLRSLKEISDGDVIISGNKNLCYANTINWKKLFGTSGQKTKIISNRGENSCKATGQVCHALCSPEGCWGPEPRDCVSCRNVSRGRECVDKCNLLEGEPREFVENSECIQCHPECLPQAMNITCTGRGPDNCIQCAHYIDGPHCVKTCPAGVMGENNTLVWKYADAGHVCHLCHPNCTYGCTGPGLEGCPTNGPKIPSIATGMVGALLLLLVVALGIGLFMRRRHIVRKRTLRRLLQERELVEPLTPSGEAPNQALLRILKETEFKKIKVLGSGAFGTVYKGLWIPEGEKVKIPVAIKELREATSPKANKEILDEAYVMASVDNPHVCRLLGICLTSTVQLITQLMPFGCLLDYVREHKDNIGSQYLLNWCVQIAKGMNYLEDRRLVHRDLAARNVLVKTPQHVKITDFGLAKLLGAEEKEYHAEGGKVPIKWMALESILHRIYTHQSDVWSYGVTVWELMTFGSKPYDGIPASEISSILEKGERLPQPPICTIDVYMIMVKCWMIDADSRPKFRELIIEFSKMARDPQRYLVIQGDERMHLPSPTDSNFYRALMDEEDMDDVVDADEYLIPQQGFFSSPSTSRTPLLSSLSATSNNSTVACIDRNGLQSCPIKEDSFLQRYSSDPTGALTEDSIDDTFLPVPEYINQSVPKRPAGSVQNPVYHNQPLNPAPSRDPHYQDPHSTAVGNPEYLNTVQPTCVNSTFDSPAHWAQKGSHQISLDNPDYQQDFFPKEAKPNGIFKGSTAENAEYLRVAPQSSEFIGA

SMILES: CO[C@H]1COC(=O)[C@@H](C)COC(=O)[C@@H](OCc2ccccc2)C=C[C@@H]1C
- composite z-score [1]: 0.212
- composite z-score [2]: -0.439
- composite z-score [3]: -0.514
- z-score [4]: 0.232 (inactive)
- composite z-score [5]: -0.162
- composite z-score [6]: -0.227
- composite z-score [7]: -0.0072
- composite z-score [8]: -0.13
- composite z-score [9]: 0.348
- composite z-score [10]: 0.18
- composite z-score [11]: -0.193
- z-score [12]: -1.38
- composite z-score [13]: 0.281
- composite z-score [14]: 0.0243
- composite z-score [15]: -0.642
- composite z-score [16]: -0.0346
- composite z-score [17]: -0.276
- composite z-score [18]: -0.37
- composite z-score [19]: -0.0153
- composite z-score [20]: -0.807

SMILES: C=C(C)C(=O)OCC1CN2[C@@H](CC[C@@H](C)[C@@H]2c2ccc(Br)cc2)C(=O)O1 (stereo not given in full)
- composite z-score [1]: 0.299
- composite z-score [2]: -0.201
- composite z-score [3]: -0.118
- z-score [4]: 0.411 (inactive)
- composite z-score [5]: 0.237
- composite z-score [6]: 0.363
- composite z-score [7]: -0.202
- composite z-score [8]: 0.0267
- composite z-score [9]: 0.147
- composite z-score [10]: -0.0608
- composite z-score [11]: 0.0141
- z-score [12]: 0.159
- composite z-score [13]: 0.501
- composite z-score [14]: -0.15
- composite z-score [15]: -0.566
- composite z-score [16]: -0.199
- composite z-score [17]: -0.229
- composite z-score [18]: 0.184
- composite z-score [19]: 0.522
- composite z-score [20]: 0.499

SMILES: COC(=O)[C@@H]1CC[C@H](C)[C@@H](c2ccc(C)cc2)N1C(=O)c1ccc(C=NO[C@H](C)c2cn([C@H](CO)Cc3ccccc3)nn2)cc1
- composite z-score [1]: 0.652
- composite z-score [2]: 0.178
- composite z-score [3]: 0.115
- z-score [4]: -0.178 (inactive)
- composite z-score [5]: 0.694
- composite z-score [6]: 0.835
- composite z-score [7]: 0.551
- composite z-score [8]: 1.05
- composite z-score [9]: 0.81
- composite z-score [10]: 0.135
- composite z-score [11]: 0.671
- z-score [12]: -2.17
- composite z-score [13]: 0.776
- composite z-score [14]: 3.17
- composite z-score [15]: -0.139
- composite z-score [16]: -0.124
- composite z-score [17]: 0.191
- composite z-score [18]: -0.0318
- composite z-score [19]: 0.462
- composite z-score [20]: 0.0997

SMILES: COC(=O)[C@H](C)NC(=O)CCC1CC(OC(=O)NCCc2ccc(F)cc2)CC2(CCCC(COC(=O)NCc3cccc(C(F)(F)F)c3)O2)O1 (stereo not given in full)
- composite z-score [1]: 0.185
- composite z-score [2]: -0.528
- composite z-score [3]: -0.623
- z-score [4]: 0.249 (inactive)
- composite z-score [5]: 0.951
- composite z-score [6]: 0.359
- composite z-score [7]: 0.873
- composite z-score [8]: 1.31
- composite z-score [9]: 1.41
- composite z-score [10]: 0.0622
- composite z-score [11]: 0.518
- z-score [12]: -0.377
- composite z-score [13]: 0.749
- composite z-score [14]: -0.0669
- composite z-score [15]: -0.23
- composite z-score [16]: -0.146
- composite z-score [17]: -0.59
- composite z-score [18]: -0.302
- composite z-score [19]: 0.322
- composite z-score [20]: -0.131

SMILES: CO[C@@H]1COC(=O)[C@@H](C)NC(=O)CC=C[C@@H](C)[C@H](NS(=O)(=O)c2ccc(C)cc2)COC(=O)[C@H](C)NC(=O)CC=C[C@H]1C
- composite z-score [1]: 1.49
- composite z-score [2]: -0.629
- composite z-score [3]: -1.22
- z-score [4]: 0.347 (inactive)
- composite z-score [5]: 0.611
- composite z-score [6]: 0.625
- composite z-score [7]: 0.57
- composite z-score [8]: 0.661
- composite z-score [9]: 0.822
- composite z-score [10]: 1.4
- composite z-score [11]: -0.0926
- z-score [12]: 0.0975
- composite z-score [13]: 0.765
- composite z-score [14]: -1.74
- composite z-score [15]: -1.94
- composite z-score [16]: -0.0045
- composite z-score [17]: -0.0709
- composite z-score [18]: -0.433
- composite z-score [19]: 0.392
- composite z-score [20]: -0.744

SMILES: CO[C@H](C1CCCCC1)[C@H](C)C=CCC(=O)OCCCc1ccccc1
- composite z-score [1]: -0.023
- composite z-score [2]: -0.38
- composite z-score [3]: -0.708
- z-score [4]: -0.0118 (inactive)
- composite z-score [5]: 0.227
- composite z-score [6]: -0.518
- composite z-score [7]: 0.471
- composite z-score [8]: 0.201
- composite z-score [9]: 0.287
- composite z-score [10]: 0.332
- composite z-score [11]: -0.743
- z-score [12]: 0.714
- composite z-score [13]: 0.291
- composite z-score [14]: -0.376
- composite z-score [15]: -0.937
- composite z-score [16]: -0.0874
- composite z-score [17]: -0.366
- composite z-score [18]: -0.27
- composite z-score [19]: 0.099
- composite z-score [20]: -0.051
